High-throughput results from PubChem.
An excerpt weighted towards active compounds, which were near 3.1% of everything screened.
MEKK2 mut-MEK5 – signal of MEK5 binding to mutant human MEKK2 PB1 domain | bead flow cytometry, Alexa488-MEK5 binding to MEKK2 mutant | percent response, % at 10 µM | 290,000 tested, 0.35% active | AID 1530; in the data active = percent response above about 24%, passing the limit was not always enough
PREPL inhibitor – inhibits the human prolyl oligopeptidase-like enzyme | Q4J6C6 | recombinant PREPL, fluorescence polarization activity-based probe | inhibition, % at 5.96 µM | 320,000 tested, 0.68% active | AID 2751;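 note: 0% = enzyme with DMSO and 100% = wells lacking enzyme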
ATG4B inhibitor – blocks human ATG4B protease cleavage of LC3 substrate; ATG4B cleavage of LC3-PLA2, NBD-HPC fluorescence, 1 h; inhibition, % at 8.33 µM; 340,000 tested, 0.51% active; in the data active = inhibition above about 40%
Target sequence (Q9Y4P1 whole entry, looked up): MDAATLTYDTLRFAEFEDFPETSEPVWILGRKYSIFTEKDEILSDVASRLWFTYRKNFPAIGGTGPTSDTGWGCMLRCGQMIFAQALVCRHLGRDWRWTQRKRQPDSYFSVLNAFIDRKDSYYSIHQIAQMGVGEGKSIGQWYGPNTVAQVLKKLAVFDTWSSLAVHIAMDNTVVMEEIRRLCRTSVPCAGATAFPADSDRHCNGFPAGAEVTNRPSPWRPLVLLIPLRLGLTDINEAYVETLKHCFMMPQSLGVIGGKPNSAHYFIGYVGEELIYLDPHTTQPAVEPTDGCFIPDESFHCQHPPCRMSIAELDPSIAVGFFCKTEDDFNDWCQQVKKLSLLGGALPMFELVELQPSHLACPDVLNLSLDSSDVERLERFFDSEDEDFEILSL
MEKK2 WT-MEK5 – raises or lowers MEK5 binding to wildtype human MEKK2 PB1 domain; Q9Y2U5; bead flow cytometry, Alexa488-MEK5 binding to MEKK2 WT; actives lie on both sides; binding response (% of control), % at 10 µM; 290,000 tested, 1.1% active; AID 1531; in the data active = binding response below about 67% or above about 130%
MEKK3 PB1 HTS – modulators (inhibitors or enhancers) of MEK5 binding to human MEKK3 PB1 domain; AID 1529; binding response (% of control), % at 10 µM; 290,000 tested, 1.4% active; bead-based flow cytometry, Alexa488-MEK5 binding to MEKK3; actives lie on both sides; 0 = blocked by unlabeled MEK5, 100 = vehicle;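 active = binding response more than 3 SD above or below the average of its plate-row segment, actives on both sides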;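 note: Alexa488 bead fluorescence after subtracting the streptavidin-only scavenger bead signal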
UBC13 inh – human UBC13 polyubiquitination inhibition | UBC13 polyubiquitin chain formation, TR-FRET | inhibition, % at 20 µM | 330,000 tested, 0.47% active | AID 485273; in the data active = inhibition above about 45%, passing the limit was not always enough
Target sequence (P61088 whole entry, looked up): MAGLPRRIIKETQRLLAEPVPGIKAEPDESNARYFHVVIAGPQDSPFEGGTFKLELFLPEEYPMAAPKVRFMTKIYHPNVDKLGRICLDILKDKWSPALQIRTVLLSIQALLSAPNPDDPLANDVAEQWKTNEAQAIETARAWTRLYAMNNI
PREPL inh cf – confirmation of human PREPL enzyme inhibitors; shares compounds with PREPL inhibitor; recombinant PREPL, fluorescence polarization activity probe; inhibition, % at 5.96 µM; 2,000 tested, 67% active; AID 2803;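 note: 0% = protein with DMSO and 100% = wells lacking protein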
An asterisk follows results filed as active; x = not tested or not shown. Cut-off read from the data, not from the text of the source, unless noted: active = inhibition above about 43%; inactive = the rest.

SMILES	MEKK2 mut-MEK5	PREPL inhibitor	ATG4B inhibitor	MEKK2 WT-MEK5	MEKK3 PB1 HTS	UBC13 inh	PREPL inh cf
C[n+]1c(-c2ccccc2)sc([S-])c1-c1ccccc1	x	57*	-1	x	x	1	69*
COCCN1CCCC(CNCc2cn(C)nc2-c2ccc(Oc3ccccc3)cc2)C1 (stereo not given)	1	43*	-8	124	101	18	32
CCN1CCN(S(=O)(=O)c2ccc(Cl)c(C(=O)NC(C)c3ccccc3Cl)c2)CC1 (stereo not given)	x	11	0	x	x	4	x
CC(=O)OCC(=O)[C@@]1(O)CC[C@H]2[C@@H]3CCC4=CC(=O)C=C[C@]4(C)[C@@]3(F)[C@@H](O)C[C@@]21C	x	16	-7	x	x	-3	x
O=C(Nc1nccs1)c1ccc(CSc2ccccc2)o1	4	-18	5	104	96	4	x
Cc1cccc(/C=C/c2onc(C)c2S(=O)(=O)N2CCC(C(=O)N3CCC(C)CC3)CC2)c1	-5	31	25	95	98	-10	x
CN(CC(=O)NCc1ccccn1)S(=O)(=O)c1ccccc1	-15	10	-14	79	96	0	x
CC(=O)Nc1ccc(OCC(O)CN2CCN(c3ccc(C)c(Cl)c3)CC2)cc1 (stereo not given)	2	44*	-13	99	100	1	39
COCCCNC(=O)/C(C#N)=C/c1c(N2CCN(c3ccccc3)CC2)nc2c(C)cccn2c1=O	6	44*	22	108	108	-3	32
O=C(Nc1c2c(nn1-c1ccc(Cl)cc1)CS(=O)(=O)C2)c1ccccc1	3	2	-5	104	105	2	x
CCc1cc(Br)ccc1NC(=S)NCCc1ccccc1	-7	x	12	94	96	0	x
N=c1c(C(=O)NCc2ccc(F)cc2)cc2c(=O)n3ccccc3nc2n1Cc1cccnc1	4	45*	-3	99	102	0	42
N#CCN1C(=O)NC2(CCCc3sccc32)C1=O (stereo not given)	-6	2	1	97	98	7	x
CCCCn1c(=O)[nH]c(=O)c2c1nc(CN(C)Cc1cccc(OC)c1OC)n2CCC	7	x	1	103	103	x	x
O=S(=O)(NCc1ccccn1)c1cc(C(F)(F)F)ccc1Cl	0	6	-7	100	103	3	x
Cc1ccc2c(c1)c(C)cc[n+]2Cc1ccccc1	7	50*	1	119	103	14	29
COc1cccc(Oc2cn[nH]c2-c2ccc(OC)cc2O)c1	5	-3	10	106	105	38	x
COc1ccccc1C(CNC(=O)c1oc2ccccc2c1C)N1CCCC1 (stereo not given)	x	14	-13	x	x	8	x
CCCCN1C(=N)N([C@@H](C)CN2CCC[C@H]2CN2C(N)=NC[C@H]2CC(C)C)C[C@H]1[C@H](C)CC	x	47*	2	x	x	11	41
Cc1ccc(NS(=O)(=O)c2ccc(C(=O)Nc3nncs3)cc2)cc1	x	45*	1	x	x	-4	8
O=C(NC(=S)N1CCOCC1)C12CC3CCC(CC(C3)C1)C2	10	0	3	110	100	1	x
COc1ccc(S(=O)(=O)N2CCN(C(=O)C3CC(=O)N(c4ccccc4F)C3)CC2)cc1OC (stereo not given)	x	x	-7	x	x	x	x
COC(=O)c1ccc2nc(C)cc(Nc3ccc(N(C)C)cc3)c2c1	-1	50*	-11	104	113	-19	42
O=C(C[C@H]1C/C=C\CC[C@@H](Cc2ccc(F)cc2)C(=O)OC[C@H]2CCCN2C1=O)N[C@@H](CO)Cc1ccccc1	x	53*	-23	x	x	4	54*
CCN(CC)C(=O)c1sc(NC(=O)C(C)C)c(C#N)c1C	-4	-5	5	98	92	8	x
SMILES	MEKK2 mut-MEK5	PREPL inhibitor	ATG4B inhibitor	MEKK2 WT-MEK5	MEKK3 PB1 HTS	UBC13 inh	PREPL inh cf
CCOC(=O)C1=C(CS(=O)(=O)c2ccc(C)cc2)NC(=O)NC1c1cc(OC)c(OC)c(OC)c1 (stereo not given)	-2	45*	-7	106	101	-11	40
CC1(C)NC(=O)N(CC(O)CN2C(=O)CCC2=O)C1=O (stereo not given)	-1	-5	-8	100	99	3	x
COc1cccc(-c2nc(-c3ccccc3)nc(N3CCN(C)CC3)c2C#N)c1	12	-4	-10	136	100	19	x
CN(CC(=O)Nc1c(Cl)cccc1Cl)C(=O)c1ccc(-n2cncn2)c([N+](=O)[O-])c1	x	18	-2	x	x	-4	x
COc1cc(/C=C(\C#N)c2ccccn2)ccc1OCc1ccccc1Cl	14	47*	11	106	105	x	40
COc1ccccc1C(C)NC(=O)c1cc(=O)[nH]c2ccccc12 (stereo not given)	-4	11	4	100	102	-4	x
CN(CC(=O)Nc1c(Cl)cccc1Cl)C(=O)Cc1cccs1	x	6	6	x	x	3	x
COc1ccc(C)cc1Nc1n[n+](-c2ccccc2)c(-c2c(OC)ccc3ccccc23)s1	x	51*	12	x	x	39	40
O=C(C1=C(O)C(=O)N(CCN2CCOCC2)C1c1ccc([N+](=O)[O-])cc1)c1cccs1 (stereo not given)	7	0	7	112	108	-1	x
CC(C)C[C@@H]1CN=C(N)N1C[C@@H]1CCCN1C[C@@H](C(C)C)N1C[C@@H](Cc2ccccc2)N(CCc2ccc(Cl)c(Cl)c2)C1=N	x	70*	8	x	x	15	64*
O=C1C=C(c2cc3ccccc3o2)C[C@@H](c2ccc(F)cc2)C1	x	1	-3	x	x	-10	x
Cc1ccc(C)n1-c1ccc(C(=O)NN)s1	-3	56*	13	98	96	-4	17
C=CCn1c(N2CCN(c3ccc(OC)cc3)CC2)nc2c1c(=O)[nH]c(=O)n2C	3	49*	3	103	104	12	38
Cc1cc(NC(=O)CSc2nnc(-c3ccccc3F)n2N)no1	x	-1	1	x	x	1	x
CCN(CC)CCC(c1cc(OC)c(OC)c(OC)c1)c1c(O)cc(OC)cc1OC (stereo not given)	2	45*	-8	92	108	13	47*
CCCC(=O)NCc1ccc2c(c1)cc(C)n2C	-10	20	5	87	94	36	x
CCn1cc(S(=O)(=O)NCCc2ccccc2OC)cn1	7	12	-1	105	100	2	x
CCCNC(=O)C(Cc1ccccc1)NC(=O)c1ccc(C(F)(F)F)cc1 (stereo not given)	x	8	4	x	x	13	x
COc1ccc(Nc2nc(-c3ccccc3)nc3ccccc23)cc1	7	19	-2	118	108	18	x
COc1ccc(CC(=O)Nc2cc(Cl)ccc2N2CCCC2)cc1	3	7	9	101	103	-1	x
